# Laboratory results: PubChem BioAssay (NCATS)
# Where “and” joins values, the source holds several entries; their conditions need not be identical. Identical values can stand only once. Values without a mark were called inactive. Results filed as inconclusive are left out. A call without a number means that no potency is given here. Calls of active or inactive are those of the source. Unless noted, calls come from the whole dose curve; as a rule, active = well fitted curve in the direction sought with a large enough effect; inconclusive = small, poorly fitted or top-dose-only effect, or another doubt; inactive = no such curve, though single readings can be large; an effect the other way counts as inactive or inconclusive.
# Columns and labels:
# [1] = S16 Schwann cell viability assay (CellTiter-Glo assay) (AID 624031);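 note: native untransfected S16 rat Schwann cells; series mostly up to about 58 µM; nearly all actives have a fitted effect of over 70% in size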
# Method in brief: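 Cells were seeded at 500-750 per well in phenol red-free DMEM with 10% FBS and left overnight. Compounds or DMSO were pinned in, incubation ran 24 h at 37 °C/5% CO2, then CellTiter-Glo reagent was added and luminescence measured.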
# [2] = S16 Schwann cell PMP22 intronic element firefly luciferase assay (AID 624032); note: series mostly up to about 58 µM; nearly all actives have a fitted effect of over 30% in size
# Method in brief: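 Rat S16 Schwann cells stably carrying firefly luciferase driven by a PMP22 intronic element, in 10% FBS, treated 24 h at 37 C. ONE-Glo luminescence normalized to PTC124 control and DMSO (0%); curves classed by r2, magnitude and activity.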
# [3] = qHTS assay for small molecule agonists of the antioxidant response element (ARE) signaling pathway (AID 651741; active = well fitted activation curve with a large enough effect in the signal ratio; the % refers to the signal ratio; note: potency is the fitted concentration of half-maximal effect)
# Method in brief: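 HepG2 ARE-bla cells plated at 2,000 cells/well and incubated 5 h at 37 C/5% CO2 received 23 nL compound in DMSO. After 16 h at 37 C, LiveBLAzer B/G FRET substrate was applied for 2 h at room temperature and fluorescence read.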
# [4] = qHTS assay for small molecule activators of the nuclear factor-kappa B (NF-kB) signaling pathway (AID 651749; active = well fitted activation curve with a large enough effect in the signal ratio; the % refers to the signal ratio; note: series mostly up to about 77 µM); conditions: NF-kB-bla ME-180 cells, beta-lactamase FRET ratio, 16 h; stronger effect = higher value
# Method in brief: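 Incubation lasted 16 hr at 37C in 5% CO2 after 23 nL compound addition to ME-180 NF-kB-bla cells. Activation appears as beta-lactamase-mediated FRET loss.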
# [5] = target: Tumor necrosis factor (Homo sapiens) (UniProt P01375); experiment: qHTS assay to identify small molecules that stimulate Tumor Necrosis Factor-alpha (TNF-alpha) secretion (AID 651757; active = well fitted curve in the direction sought with a large enough effect in the signal ratio; the % refers to the signal ratio)
# Tumor necrosis factor (Homo sapiens), sequence (P01375 whole entry, looked up): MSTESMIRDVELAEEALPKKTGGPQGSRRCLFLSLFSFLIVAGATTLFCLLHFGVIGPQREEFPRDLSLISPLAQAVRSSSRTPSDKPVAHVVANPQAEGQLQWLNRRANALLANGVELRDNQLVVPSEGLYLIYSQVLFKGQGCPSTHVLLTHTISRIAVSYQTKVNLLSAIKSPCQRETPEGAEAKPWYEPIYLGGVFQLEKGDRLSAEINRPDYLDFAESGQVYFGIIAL
# Method in brief: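 Secreted TNF-alpha from compound-treated THP-1 cells (17 hrs, 37 C) was quantified with a homogeneous time-resolved fluorescence antibody assay.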
# [6] = qHTS assay for environmental chemicals that activate the Aryl hydrocarbon Receptor (AhR) signaling pathway (AID 651777); conditions: 1A2-DRE human hepatoma cells, luciferase, 24 h; stronger effect = higher value; note: nearly all actives have a fitted effect of over 15% in size
# Method in brief: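 AhR activation is scored as a rise in luciferase from a stable DRE–CYP1A2 promoter construct in human hepatoma cells. Treatment lasts 24 hr at 37 C; detection uses One-Glo after 30 min at room temperature.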
# [7] = target: Peroxisome proliferator-activated receptor alpha (Homo sapiens) (UniProt Q07869); experiment: qHTS assay for small molecule agonists of the peroxisome proliferator-activated receptor alpha (PPARalpha) signaling pathway (AID 651778); conditions: PathHunter PPARalpha complementation, chemiluminescence, 6 h; stronger effect = higher value
# Peroxisome proliferator-activated receptor alpha (Homo sapiens), sequence (Q07869 whole entry, looked up, the tested form may be a part): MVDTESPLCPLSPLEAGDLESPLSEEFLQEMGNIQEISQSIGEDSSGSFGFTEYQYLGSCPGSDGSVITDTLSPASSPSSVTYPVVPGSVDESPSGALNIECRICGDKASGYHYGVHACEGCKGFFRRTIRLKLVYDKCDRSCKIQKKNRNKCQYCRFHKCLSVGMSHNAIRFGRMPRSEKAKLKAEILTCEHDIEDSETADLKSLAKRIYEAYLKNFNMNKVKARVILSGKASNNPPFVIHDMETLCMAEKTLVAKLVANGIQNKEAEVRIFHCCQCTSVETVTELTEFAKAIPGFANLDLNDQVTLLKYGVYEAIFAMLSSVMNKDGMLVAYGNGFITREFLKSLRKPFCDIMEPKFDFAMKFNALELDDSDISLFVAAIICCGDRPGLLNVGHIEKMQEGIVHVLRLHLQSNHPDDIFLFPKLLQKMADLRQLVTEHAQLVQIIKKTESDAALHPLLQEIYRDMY
# Method in brief: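 Enzyme-fragment complementation assay in which ligand-bound PPARalpha translocates and forms an active enzyme that generates chemiluminescence. Cells were plated overnight, exposed to compound for 6 hr at 37 C, and then given detection reagent for 60 min at room temperature.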
# [8] = target: Nuclear receptor ROR-gamma (Homo sapiens) (UniProt P51449); experiment: qHTS assay for small molecule antagonists of the retinoid-related orphan receptor gamma (ROR-gamma) signaling pathway (AID 651802);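 note: CHO cells with doxycycline-induced ROR-gamma expression; luciferase reporter luminescence driven by ROR response element; series mostly up to about 92 µM; nearly all actives have a fitted effect of over 60% in size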
# Nuclear receptor ROR-gamma (Homo sapiens), sequence (P51449 whole entry, looked up): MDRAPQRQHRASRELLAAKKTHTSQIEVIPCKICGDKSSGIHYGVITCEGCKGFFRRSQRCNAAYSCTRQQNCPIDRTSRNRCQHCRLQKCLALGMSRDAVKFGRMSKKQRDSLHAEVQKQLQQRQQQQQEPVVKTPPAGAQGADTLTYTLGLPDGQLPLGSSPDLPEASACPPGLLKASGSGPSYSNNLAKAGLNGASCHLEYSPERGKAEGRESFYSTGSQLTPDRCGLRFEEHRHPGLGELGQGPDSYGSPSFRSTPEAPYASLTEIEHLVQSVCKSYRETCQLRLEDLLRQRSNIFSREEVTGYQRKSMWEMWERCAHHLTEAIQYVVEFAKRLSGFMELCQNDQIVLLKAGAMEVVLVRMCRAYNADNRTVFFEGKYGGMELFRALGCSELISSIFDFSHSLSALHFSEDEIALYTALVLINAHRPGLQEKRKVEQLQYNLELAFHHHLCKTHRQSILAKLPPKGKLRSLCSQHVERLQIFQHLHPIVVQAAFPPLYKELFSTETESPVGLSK
# Method in brief: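 Antagonism is scored as a fall in luminescence from a RORE-luciferase reporter in CHO cells expressing ROR under a TET-inducible promoter, measured 16hr after doxycycline induction in the presence of compound.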
# [9] = qHTS assay for small molecule agonists of the antioxidant response element (ARE) signaling pathway measured by Nrf2-dependant transcriptional activity (AID 720636; active = well fitted curve in the direction sought with a large enough effect in the repeat runs; an effect the other way counts as inactive or inconclusive;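 note: HepG2 cells with an ARE-driven luciferase reporter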)
# Method in brief: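 First, ARE-luc HepG2 cells attached for 6 hr at 37 C in 1% dialyzed FBS medium. Next, compound or DMSO was added and incubated 16 hr. Finally, ONE-Glo reagent was added and luminescence measured after 30 min.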
# [10] = qHTS assay for small molecule agonists of the antioxidant response element (ARE) signaling pathway measured by Nrf2-dependant transcriptional activity - cell viability counter screen (AID 720653; active = well fitted curve in the direction sought with a large enough effect in the repeat runs; an effect the other way counts as inactive or inconclusive); conditions: ARE-bla HepG2 viability, CellTiter-Glo ATP luminescence, 16 h; stronger effect = lower value
# Method in brief: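 ARE-bla HepG2 cells treated with compounds for 16 h at 37C; this counter screen measures viability as intracellular ATP by CellTiter-Glo luminescence after 30 min at room temperature.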
# [11] = qHTS Assay for Identifying Gametocytocidal Compounds (AID 743244);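 note: actives lower the fluorescent signal which means gametocytes are killed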; conditions: P. falciparum 3D7 stage III-V gametocytes, alamarBlue, 72 h; max response: stronger effect = lower value
# Method in brief: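 P. falciparum 3D7 stage III–V gametocytes (20,000 cells/well) were exposed to compounds for 72 h at 37 °C, 5% CO2. AlamarBlue was then added for 24 h; decreased resorufin fluorescence (Ex 525/Em 598 nm) indicated loss of viability.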
# [12] = qHTS assay for cell viability of HEK293 cells (AID 743288); conditions: ATP luminescence (CellTiter-Glo), 18 h, stronger effect = lower value; note: nearly all actives have a fitted effect of over 50% in size
# Method in brief: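 The Tox21 protocol used parental HEK293 cells treated for 18 h at 37 C with compounds delivered by pintool; ATP-coupled luminescence after 30 min at room temperature gave viability.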
# [13] = qHTS assay for cell viability of the p53RE-bla HCT-116 cell line (AID 743292); note: nearly all actives have a fitted effect of over 55% in size
# Method in brief: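 Quantitative high-throughput format: compounds in DMSO were pinned onto p53RE-bla HCT-116 cells (4,000/well) and incubated 16 h at 37 C. Total intracellular ATP, read by CellTiter-Glo luminescence, reflects viable cell number.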
# [14] = qHTS assay for small molecule activators of the p53 signaling pathway (AID 651743; active = well fitted activation curve with a large enough effect in the signal ratio, not every such curve was filed as active; the % refers to the signal ratio; note: series mostly up to about 92 µM); conditions: HCT-116 p53RE-bla, beta-lactamase FRET ratio, 16 h; stronger effect = higher value
# Method in brief: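 HCT-116 p53RE-bla, 4,000 cells/well; 5 h settle; cpd/DMSO 16 h, 37 C; LiveBLAzer B/G 2 h RT; fluorescence intensity.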
# [15] = qHTS assay to identify small molecules that stimulate interleukin-8 (IL-8) secretion (AID 651758; active = well fitted activation curve with a large enough effect in the signal ratio; the % refers to the signal ratio)
# Method in brief: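 THP-1 cells (2000/well) exposed to compound 16 h at 37 C; secreted IL-8 then detected by HTRF with cryptate- and XL665-labelled anti-IL-8 antibody pair after 1-3 h at room temperature.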
# [16] = S16 Schwann cell PMP22 intronic element beta-lactamase assay (AID 624044; calls by dose curve; note: nearly all actives have a fitted effect of over 15% in size)
# Method in brief: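 Rat S16 Schwann cells with beta-Lac driven by a PMP22 intronic element, compound-treated 24 h at 37 °C. LiveBLAzer FRET B/G read: 460 nm normalized to potassium clavulanate vs DMSO; 535 nm FRET as viability; concentration-effect curves classified.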
Structure (SMILES),outcome [1],Potency [2],Potency [3],activation [4],outcome [5],activation [6],max response [7],outcome [8],outcome [9],max response [10],max response [11] [%],max response [12],outcome [13],activation [14],outcome [15],outcome [16]
O=C(c1ccccc1)C(O)c1ccccc1 (stereo unspecified),inactive,inactive,inactive,-2.35% and -0.255%,inactive,-1.25% and 2.53%,-1.85% and -1.14%,inactive,inactive,-4.04% and -7.26%,0.61,0.203% and -6.25%,inactive,,,
O=C(O)CCCCC1CCSS1 (stereo unspecified),inactive,inactive,48.6 µM (active) and 37.6 µM (active),-0.268% and -2.59%,inactive,1.47% and -0.721%,-5.44% and -4.99%,,inactive,10.3% and -9.69%,3.67,-11.1% and -8.74%,inactive,-5.57% and 16.2%,inactive,
CCS(=O)(=O)CCn1c([N+](=O)[O-])cnc1C,inactive,inactive,,,,,,,,,9.95,,,,,inactive
CCCCCCCC(=O)OCC(COC(=O)CCCCCCC)OC(=O)CCCCCCC,inactive,inactive,,,inactive,-1.98%,4.51%,inactive,inactive,1.9%,1.43,-8.85%,inactive,-2.91%,,
CCOc1cc(NC(C)=O)ccc1C(=O)OC,inactive,inactive,,,,,,,,,7.76,,,,,inactive
CC(=O)OCC(COC(C)=O)OC(C)=O,inactive,inactive,inactive,0.2% and 0.487%,inactive,1.18% and -0.878%,0.869% and -1.48%,inactive,inactive,-0.23% and 1.03%,41.8,2.21% and 6.16%,inactive,,inactive,
Cc1cc(=O)[nH]c(=S)[nH]1,inactive,inactive,,-0.135%,inactive,-0.745%,-5.54%,inactive,inactive,1.24%,4.75,-3.4%,inactive,-1.35%,inactive,
COc1ccc(NS(=O)(=O)c2ccc(N)cc2)nn1,inactive,inactive,,,,,,,,,10.4,,,,,inactive
COc1cc(C(=O)NCCCCCC(=O)O)cc(OC)c1OC,inactive,inactive,,,,,,,,,4.11,,,,,
CC(=O)Nc1ccccc1,inactive,inactive,,-0.999%,inactive,-1.4%,-5.14%,,inactive,-3.41%,9.51,-0.588%,inactive,,,
O=C(OOC(=O)c1ccccc1)c1ccccc1,inactive,inactive,inactive,,,2.82%,-3.46%,,inactive,-11.2%,-8.14,-11.7%,inactive,-0.427%,,
Cc1cccc(Nc2ccccc2C(=O)O)c1C,inactive,inactive,61.1 µM (active),,,2.22%,,,inactive,-4.01%,4.7,2.21%,inactive,,,
Cc1ccc(C(C)C)c(O)c1,inactive,inactive,inactive,-1.79%,,0.149%,-0.976%,,inactive,-4.59%,22.6,-16.2%,inactive,-1.75%,,
CCCC(O)C(CC)CO (stereo unspecified),inactive,inactive,inactive,0.969%,inactive,0.804%,-4.25%,inactive,inactive,0.4%,0.642,-0.929%,inactive,1.06%,inactive,
Cc1c(C(=O)NCCO)[n+](=O)c2ccccc2n1[O-],inactive,inactive,,-3.75%,,-0.247%,-1.31%,,inactive,-7.99%,6.22,-4.66%,inactive,3.58%,,
